According to PubChem BioAssay AID2284108 (EPA ToxCast):
The source made the active and inactive calls. Rule for the calls: active = hit-call score of the fitted dose curve at least 0.9, where 1 is the maximum; inactive = score below 0.9.

target: human Src Tyrosine Kinase, SRC (gene 6714) (UniProt P12931); assay: ERF_FR_ENZ_hSRC: Eurofins (ERF) Enzymatic Radiometric [Km ATP] KinaseProfiler LeadHunter Assay for human Src Tyrosine Kinase
Procedure: ERF_FR_ENZ_hSRC is a biochemical, single-readout assay that uses extracted gene-proteins in a cell-free assay. Measurements were taken 0.16 hour after chemical dosing in a 96-well plate. See Src Human TK Kinase Enzymatic LANCE Assay [Km ATP], Cerep.ERF_FR_ENZ_hSRC is an assay component calculated from the ERF_FR_ENZ_hSRC assay. It is designed to measure enzyme activity using a type of enzyme reporter as detected by fluorescence intensity with LANCE technology.Data from the assay component ERF_FR_ENZ_hSRC was analyzed at the assay endpoint, ERF_FR_ENZ_hSRC, in the positive analysis fitting direction relative to DMSO as the negative control and baseline of activity. Using a type of enzyme reporter, loss-of-signal activity can be used to understand changes in enzymatic activity as they relate to gene SRC. To generalize the intended target to other relatable targets, this assay endpoint is annotated to the kinase intended target family, where the subfamily is non-receptor tyrosine kinase.
c-Src (h) is incubated with 8 mM MOPS pH 7.0, 0.2 mM EDTA, 250 uM […] (Cdc2 peptide), 10 mM MgAcetate and [gamma-33P]-ATP (specific activity and concentration as required). The reaction is initiated by the addition of the Mg/ATP mix. After incubation for 40 minutes at room temperature, the reaction is stopped by the addition of phosphoric acid to a concentration of 0.5%. […]

Sequence of human Src Tyrosine Kinase, SRC (gene 6714) (P12931 whole entry, looked up): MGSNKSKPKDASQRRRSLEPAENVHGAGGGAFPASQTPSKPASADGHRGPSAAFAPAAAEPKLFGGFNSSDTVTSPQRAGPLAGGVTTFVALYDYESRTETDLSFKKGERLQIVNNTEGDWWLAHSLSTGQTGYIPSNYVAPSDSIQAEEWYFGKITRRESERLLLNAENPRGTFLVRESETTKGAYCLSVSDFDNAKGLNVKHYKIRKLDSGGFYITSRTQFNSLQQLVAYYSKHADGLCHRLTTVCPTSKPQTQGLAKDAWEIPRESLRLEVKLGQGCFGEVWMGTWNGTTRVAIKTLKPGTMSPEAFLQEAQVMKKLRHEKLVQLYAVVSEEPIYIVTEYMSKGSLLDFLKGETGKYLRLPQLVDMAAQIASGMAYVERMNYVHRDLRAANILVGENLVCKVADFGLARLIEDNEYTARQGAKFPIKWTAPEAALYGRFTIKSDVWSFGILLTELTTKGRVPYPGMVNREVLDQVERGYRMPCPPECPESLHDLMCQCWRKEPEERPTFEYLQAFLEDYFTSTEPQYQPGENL

Row | SMILES | outcome
1 | O=C(/C=C/c1ccc(O)cc1)CC(=O)/C=C/c1ccc(O)cc1 | inactive
